# Assay outcomes deposited in PubChem BioAssay by National Center for Advancing Translational Sciences (NCATS).
# The list is not random: actives were taken first. Their share in the collection is about 11%.
# ALDH1A1 inh = blocks purified human ALDH1A1 activity | P00352 | Purified ALDH1A1, NADH fluorescence, propionaldehyde substrate | Potency, µM (titrated, usually from 75.3 µM), for inactives: at the top dose activity, negative = inhibition, usual class: inhibitors | 220,000 compounds, 7.3% hits;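 note: potency is the fitted concentration of half-maximal effect; plate controls were no enzyme wells and a reference inhibitor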
# PNC inhibitor = blocks assembly of the perinucleolar compartment; activity change (PNC), negative = inhibition, % at 10 µM; 140,000 compounds, 3.1% hits; PC3M PTB-GFP, PNC prevalence imaging, 16 h; active compounds read low;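 active = readout at or below -70, meaning at least 70% loss of cells showing the perinucleolar compartment, a nuclear body marking cancer cells; inconclusive = readout between -30 and a set limit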;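 note: plate controls were DMSO wells for no effect and camptothecin positive control wells for full effect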
#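 Read-out is percentage of cells bearing a perinucleolar compartment, from automated 20x imaging of fixed, Hoechst-stained PC3M PTB-GFP cells. Cells were seeded 4 h, then exposed 16 h to compound (23 nl of library stock) in duplicate plates.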
# HPGD block = blocks human HPGD enzyme activity; P15428; purified HPGD, NADH fluorescence kinetic, PGE2 substrate; AID 894; Potency, µM, for the others: top-dose activity change, negative = inhibition, hits mostly inhibitors; 150,000 compounds, 4.3% hits; note: potency is the fitted concentration of half-maximal effect
# Target sequence (P15428 whole entry, looked up): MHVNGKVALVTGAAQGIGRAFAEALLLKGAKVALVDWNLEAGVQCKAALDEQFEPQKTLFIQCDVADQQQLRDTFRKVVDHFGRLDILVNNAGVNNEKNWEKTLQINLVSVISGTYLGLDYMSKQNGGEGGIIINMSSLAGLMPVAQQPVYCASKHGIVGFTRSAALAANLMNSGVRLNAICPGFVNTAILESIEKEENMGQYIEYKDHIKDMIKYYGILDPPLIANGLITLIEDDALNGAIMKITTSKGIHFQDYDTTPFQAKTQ
#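 NADH formation kinetics: reaction with 30 uM PGE2 and 1 mM NAD+ (final), 20 nM enzyme, Tris-HCl pH 8 with Tween 20, after 15 min compound preincubation at room temperature. Fluorescence change, last versus first of five reads.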
# An asterisk follows results filed as active; ? = inconclusive; . = not tested or not shown; ! = not confirmed by another sample; [ ] = another dose, or the depositor's remark. Unless noted, calls come from the whole dose curve; as a rule, active = well fitted inhibition curve with a large enough effect (not every such curve was filed as active); inconclusive = small, poorly fitted or top-dose-only effect, or another doubt; inactive = no such curve, though single readings can be large or run the other way. Unless noted, % is set by controls: 0 for no effect and ±100 for the full control effect.
SMILES,ALDH1A1 inh,PNC inhibitor,HPGD block
CCOC(=O)c1nn(-c2ccccc2C)c(=O)c(C#N)c1C,4.2%,2.2,-1.8%
COC(=O)[C@H](CC(C)C)NC(=O)N1CCN(c2cccc(C(F)(F)F)c2)CC1,-8.7%,11.4,0.9%
Cc1ccc(-c2n[nH]c(=O)c3ccccc23)cc1N,10.1%,-9.5,-14.3%
O=C(COc1ccc(Cl)cc1)N1CCN(c2ncccn2)CC1,4.4%,-11.0,0.5%
CN(c1ccc(C(=O)NCCc2ccccc2)cc1)S(C)(=O)=O,0.1%,21.0,2.4%
COc1ccc(C2NC(=O)CS2)cc1 (stereo unspecified),-12.6%,-100.0*,-19.3%
CCN(CC)S(=O)(=O)c1ccc2c(c1)nc(CCC(=O)OCC(=O)Nc1cc(OC)cc(OC)c1)n2C,?,-29.5,-7.2%
COc1ccc(-c2c(C(C)=O)c(C)nc3sc4c(=O)[nH]nnc4c23)cc1,?,26.5,17.8µM*
CC(C)=NNc1cc([N+](=O)[O-])cc2c1C(=O)N(C)S2=O (stereo unspecified),-4.4%,.,.
CCC(C)C(=O)O[C@H]1C[C@@H](C)C=C2C=C[C@H](C)[C@H](CC[C@@H]3C[C@@H](O)CC(=O)O3)C21 (stereo partly specified),-3.5%,.,3.5%
CCN(CC)S(=O)(=O)c1cc(NC(=O)CCNC(=O)c2ccccc2Cl)ccc1C,3.0%,20.2,-3.7%
CCOC(=O)c1cc(NC(=O)N(CC)CC)c(C)nc1C,7.1%,-28.0,?
CC(=O)N(Cc1cccs1)Cc1cc2ccc(C)c(C)c2nc1Cl,17.8µM*,.,.
COc1ccc(NC(=O)c2ccc(-n3c(C)ccc3C)cc2)c(OC)c1,9.6%,.,.
COc1ccc(O)c(CN2CCN(CCc3ccccc3)C(CCO)C2)c1 (stereo unspecified),-6.8%,.,.
Cc1ccc(NNC(=O)c2ccno2)cc1Cl,14.1µM*,.,.
CCN(CC)S(=O)(=O)c1ccc2c(c1)nc(CCC(=O)Nc1ccc3c(c1)OCO3)n2C,7.94µM*,70.8,-1.0%
CN(C)[C@@H]1C(=O)C(C(=O)NCN2CCCC2)=C(O)[C@@]2(O)C(=O)C3=C(O)c4c(O)cccc4[C@@](C)(O)C3CC12 (stereo partly specified),?,-9.0,?
CCN1CCN(c2nc(S(=O)(=O)c3ccc(C)cc3)c(Cl)s2)CC1,-14.8%,.,.
Nc1c(N2CCCC2)cc(Cl)c2nonc12,?,61.6,.
CCCCc1nc2c(c3c1CC(C)OC3)CN(CCC(C)C)CC2 (stereo unspecified),-1.2%[13.5 µM],.,.
Clc1ccc(-c2csc(Nc3ccccc3)[n+]2Cc2ccco2)c(Cl)c1,17.8µM*,.,.
CCCC(=O)NCCc1cc2ccc(OC)cc2[nH]c1=O,-5.5%,-7.1,-21.1%
O=C(CCBr)N1CCN(C(=O)CCBr)CC1,0.891µM*,.,?
c1cc2c(cc1-c1csc(NNC3=NCCCCC3)n1)OCCO2,20µM*,.,.
SMILES,ALDH1A1 inh,PNC inhibitor,HPGD block
N#Cc1ccccc1NC(=O)CNc1ccccc1N1CCCCC1,31.6µM*,11.5,-11.5%
CCn1c(SCC(=O)c2ccccc2)nnc1-c1cnccn1,-7.9%,36.0,17.8µM*
CSCCCNC(=S)N(C)CC(=O)Nc1ccc(C)cc1,-12.3%,.,.
O=C(NCc1cccs1)c1ccccc1F,-1.8%,22.8,20µM*
Cc1noc(C)c1COC(=O)c1cnc(Cl)c(Cl)c1,0.562µM*,.,.
C/C(=N\NC(=O)C1(C)CC1(Br)Br)c1ccc(NC(=O)c2ccc(C)o2)cc1 (stereo unspecified),-2.9%,-20.9,17.8µM*
COc1ccc(C(c2oc(CO)cc(=O)c2O)c2oc(CO)cc(=O)c2O)cc1,-2.0%,.,.
Clc1nnc(NN=C2CCCC2)c2ccccc12,2.82µM*,30.8,-14.2%
CN(C)S(=O)(=O)c1cccc(C(=O)NCc2cccs2)c1,-1.4%,3.2,-3.8%
CCOC(=O)c1oc2cc(O)c(CC)cc2c(=O)c1-c1ccc2c(c1)OCCO2,?,36.0,-18.0%
O=C(O)C(Cc1c[nH]c2ccccc12)N1C(=O)C2C3c4ccccc4C(c4ccccc43)C2C1=O (stereo unspecified),8.2%,.,.
CCC(C)(C)n1nnnc1C(C(C)C)N1CCSCC1 (stereo unspecified),4.2%,24.6,-2.5%
Cc1ccccc1OCC(=O)OCC(=O)c1ccc(OCc2ccccc2)cc1,-1.3%,44.3,-9.6%
Cn1c(=O)c(-c2cc(F)cc(F)c2)nc2cnc(Nc3ccccc3)nc21,24.9%,.,.
O=S(=O)(c1cnc(Cl)c(Cl)c1)N1CCCc2ccccc21,3.16µM*,15.0,-13.0%
C[C@@H](C(=O)NCc1ccccn1)[C@H]1C[C@]1(C)[C@H](NC(=O)OCc1ccccc1)c1ccccc1,31.6µM*!,?,-26.1%
CCOC(=O)c1c(-c2ccccc2)nc2ccccn12,0.5%,36.0,-4.9%
Cc1ccnc(NC(=O)CSc2nnc3c(n2)[nH]c2ccccc23)c1,-5.0%,.,.
O=C(CNCc1ccccc1Cl)Nc1ccc2c(c1)OCCO2,12.6µM*,.,.
CN1CCC(OC(=O)c2cccc(Cl)c2)CC1,4.8%,.,.
O=C(NC(=S)Nc1nc(-c2ccccc2)cs1)c1cncc(Br)c1,0.9%,79.4,-7.4%
Cc1nc(NS(=O)(=O)c2ccccc2)sc1NC(=O)OCCN(C)C,14.1µM*,36.0,-3.7%
CCCCNC(=O)Oc1cccc(N2CCCC2=O)c1,?,11.8,-18.4%
CCC(C)NC(=O)C1c2ccccc2C(=O)N1Cc1ccccc1OC (stereo unspecified),8.0%,19.7,-1.3%
N#C/C(=C/c1ccc(C(=O)O)cc1)C(=O)Nc1ccccc1,-14.2%,.,.
SMILES,ALDH1A1 inh,PNC inhibitor,HPGD block
Cc1cccc(OCC(=O)Nc2cc(C)on2)c1,-2.8%,22.4,-4.1%
O=C(Nc1cccc(Cl)c1Cl)c1cc(S(=O)(=O)NCCc2ccccc2)ccc1F,3.5%,17.9,-22.0%
O=C(C(Sc1ccccc1)c1ccccc1)N1CCN(c2ccccc2)CC1 (stereo unspecified),-8.3%,-16.0,-0.9%
O=C(Cc1cccs1)NCc1ccccc1,3.7%,-3.8,20µM*
CCn1cc(C(=O)Nc2ccccc2)c(=O)c2ccc(C)nc21,1.5%,.,.
Cn1c(=O)c2c(nc(N3CCN(Cc4ccccc4)CC3)n2CCCc2ccccc2)n(C)c1=O,7.94µM*,-0.1,-11.6%
Cc1nn(Cc2c(Cl)cccc2Cl)c(C)c1NC(=O)c1cc(C(C)C)on1,-5.5%,-101.7*,-0.9%
CCC(C)NC(=O)c1nc2c(nnn2Cc2ccccc2Cl)c(=O)[nH]1 (stereo unspecified),-2.9%,.,.
Cc1csc(NC(=O)c2cc[n+]([O-])cc2)n1,-11.2%,.,.
COc1ccc(OC)c(C(=O)COC(=O)c2ccccc2O)c1,-8.0%,?,-13.8%
Cc1ccccc1C(=O)N1CCC(C(=O)Nc2ccc(F)cc2)CC1,-15.7%,-3.4,-17.2%
CNc1nc(SC)nc2ccsc12,-3.6%,?,-10.7%
Cc1cccc(/C=C2\CCC(=C3SCCCS3)C2=O)c1,8.91µM*,68.7,-28.5%
Cc1ccc(NC(=O)C(=O)NCc2ccc(/C=N/NC(=O)c3c(C)nc4ccccn34)o2)cc1,-15.1%,22.5,?
COc1ccc2c(c1)C1NC(=S)NC(C)(O2)C1C(=O)Nc1ccccc1C (stereo unspecified),2.7%,-20.0,-18.1%
COC(=O)c1ccccc1NC(=O)C(C)c1ccc([N+](=O)[O-])cc1 (stereo unspecified),-1.8%,.,.
COCC(=O)Nc1ccc2c(c1)OCO2,-2.2%,.,.
